In all, about 5,500 compounds went through this assay and about 2,000 (36%) were called active. Not shown: some 18% with an inconclusive outcome. The list shows a part of the results. Unmarked numbers belong to inactive results. No stated cut-off is given here; in the data, active means normalized growth mostly below about 0.91 (no sharp cut-off); inconclusive means no clear call, values can overlap the other calls; inactive means mostly above about 0.92.
Test: chemical genetic growth profiling, strain panel (AID 1159580);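 further: tested at 20 µM; growth read once vehicle control cultures reached saturation at 30 °C; 1 = growth at the plate median or of vehicle wells; lower values mean less growth of the strain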
Details: growth OD

Question: With `Cc1ccc(Cl)c(Nc2ccccc2C(=O)O)c1Cl` as the compound, how does the normalized growth (S. cerevisiae deletion strains, locus YJR066W, strain TOR1, hits give low values) read?
Answer: 0.963

Question: And the normalized growth (S. cerevisiae deletion strains, locus YJR075W, strain HOC1, hits give low values)?
Answer: 0.877 (active)

Question: What about the normalized growth (S. cerevisiae deletion strains, locus YKL009W, strain mrt4, hits give low values) of the same compound?
Answer: 0.97

Question: And the normalized growth (S. cerevisiae deletion strains, locus YKL068W, hits give low values)?
Answer: 0.975

Question: What about the normalized growth (S. cerevisiae deletion strains, locus YKL085W, strain MDH1 (second series), hits give low values) of the same compound?
Answer: 0.957

Question: What about the normalized growth (S. cerevisiae deletion strains, locus YKL085W, strain MDH1, hits give low values) of the same compound?
Answer: 0.957

Question: And the normalized growth (S. cerevisiae deletion strains, locus YKL160W, strain elf1, hits give low values)?
Answer: 0.824 (active)

Question: What about the normalized growth (S. cerevisiae deletion strains, locus YKR001C, strain vps1, hits give low values) of the same compound?
Answer: 0.581 (active)

Question: What about the normalized growth (S. cerevisiae deletion strains, locus YKR026C, strain gcn3, hits give low values) of the same compound?
Answer: 0.893 (active)

Question: And the normalized growth (S. cerevisiae deletion strains, locus YKR091W, strain srl3, hits give low values)?
Answer: 0.879 (active)

Question: And the normalized growth (S. cerevisiae deletion strains, locus YLL001W, strain dnm1, hits give low values)?
Answer: 0.815 (active)

Question: And the normalized growth (S. cerevisiae deletion strains, locus YLL026W, hits give low values)?
Answer: 0.893 (active)

Question: What about the normalized growth (S. cerevisiae deletion strains, locus YLL041C, strain sdh2, hits give low values) of the same compound?
Answer: 0.886 (active)

Question: And the normalized growth (S. cerevisiae deletion strains, locus YLR027C, strain aat2, hits give low values)?
Answer: 0.907 (active)

Question: What about the normalized growth (S. cerevisiae deletion strains, locus YLR039C, strain RIC1, hits give low values) of the same compound?
Answer: 0.399 (active)

Question: What about the normalized growth (S. cerevisiae deletion strains, locus YLR058C, strain SHM2, hits give low values) of the same compound?
Answer: 0.895

Question: What about the normalized growth (S. cerevisiae deletion strains, locus YLR102C, strain apc9, hits give low values) of the same compound?
Answer: 0.887 (active)

Question: What about the normalized growth (S. cerevisiae deletion strains, locus YLR113W, strain HOG1, hits give low values) of the same compound?
Answer: 1.02

Question: And the normalized growth (S. cerevisiae deletion strains, locus YLR221C, strain rsa3, hits give low values)?
Answer: 0.809 (active)

Question: What about the normalized growth (S. cerevisiae deletion strains, locus YLR258W, strain gsy2, hits give low values) of the same compound?
Answer: 0.852 (active)

Question: And the normalized growth (S. cerevisiae deletion strains, locus YLR262C, strain YPT6 (second series), hits give low values)?
Answer: 0.499 (active)

Question: And the normalized growth (S. cerevisiae deletion strains, locus YLR262C, strain YPT6, hits give low values)?
Answer: 0.492 (active)

Question: And the normalized growth (S. cerevisiae deletion strains, locus YLR268W, strain sec22, hits give low values)?
Answer: 0.77 (active)

Question: What about the normalized growth (S. cerevisiae deletion strains, locus YLR320W, strain mms22, hits give low values) of the same compound?
Answer: 0.659 (active)

Question: What about the normalized growth (S. cerevisiae deletion strains, locus YLR330W, strain CHS5, hits give low values) of the same compound?
Answer: 0.893 (active)

Question: What about the normalized growth (S. cerevisiae deletion strains, locus YLR342W, strain FKS1 (second series), hits give low values) of the same compound?
Answer: 0.789 (active)

Question: What about the normalized growth (S. cerevisiae deletion strains, locus YLR342W, strain FKS1, hits give low values) of the same compound?
Answer: 0.857 (active)

Question: What about the normalized growth (S. cerevisiae deletion strains, locus YLR357W, strain rsc2, hits give low values) of the same compound?
Answer: 0.994

Question: And the normalized growth (S. cerevisiae deletion strains, locus YLR370C, strain arc18, hits give low values)?
Answer: 0.83 (active)

Question: What about the normalized growth (S. cerevisiae deletion strains, locus YLR371W, strain rom2, hits give low values) of the same compound?
Answer: 0.894 (active)

Question: What about the normalized growth (S. cerevisiae deletion strains, locus YLR384C, strain iki3, hits give low values) of the same compound?
Answer: 0.893 (active)

Question: What about the normalized growth (S. cerevisiae deletion strains, locus YLR418C, strain cdc73, hits give low values) of the same compound?
Answer: 0.649 (active)

Question: And the normalized growth (S. cerevisiae deletion strains, locus YML016C, strain PPZ1, hits give low values)?
Answer: 0.894 (active)

Question: And the normalized growth (S. cerevisiae deletion strains, locus YML032C, strain rad52, hits give low values)?
Answer: 0.862 (active)

Question: What about the normalized growth (S. cerevisiae deletion strains, locus YML120C, strain ndi1, hits give low values) of the same compound?
Answer: 0.795 (active)

Question: And the normalized growth (S. cerevisiae deletion strains, locus YML124C, strain tub3, hits give low values)?
Answer: 0.888 (active)

Question: What about the normalized growth (S. cerevisiae deletion strains, locus YMR058W, strain fet3, hits give low values) of the same compound?
Answer: 0.866 (active)

Question: And the normalized growth (S. cerevisiae deletion strains, locus YMR078C, strain ctf18, hits give low values)?
Answer: 0.896 (active)

Question: And the normalized growth (S. cerevisiae deletion strains, locus YMR125W, strain sto1, hits give low values)?
Answer: 0.854 (active)

Question: And the normalized growth (S. cerevisiae deletion strains, locus YMR129W, hits give low values)?
Answer: 0.889 (active)

Question: What about the normalized growth (S. cerevisiae deletion strains, locus YMR205C, strain PFK2, hits give low values) of the same compound?
Answer: 0.737 (active)

Question: And the normalized growth (S. cerevisiae deletion strains, locus YMR223W, strain ubp8, hits give low values)?
Answer: 0.82 (active)

Question: What about the normalized growth (S. cerevisiae deletion strains, locus YMR231W, strain pep5, hits give low values) of the same compound?
Answer: 0.843 (active)

Question: What about the normalized growth (S. cerevisiae deletion strains, locus YMR263W, strain SAP30, hits give low values) of the same compound?
Answer: 0.873 (active)

Question: What about the normalized growth (S. cerevisiae deletion strains, locus YMR307W, strain GAS1, hits give low values) of the same compound?
Answer: 0.638

Question: What about the normalized growth (S. cerevisiae deletion strains, locus YNL067W, strain RPL9B, hits give low values) of the same compound?
Answer: 0.92

Question: And the normalized growth (S. cerevisiae deletion strains, locus YNL071W, strain lat1, hits give low values)?
Answer: 0.702 (active)

Question: What about the normalized growth (S. cerevisiae deletion strains, locus YNL153C, strain GIM3, hits give low values) of the same compound?
Answer: 0.898

Question: And the normalized growth (S. cerevisiae deletion strains, locus YNL175C, strain NOP13, hits give low values)?
Answer: 0.907 (active)

Question: And the normalized growth (S. cerevisiae deletion strains, locus YNL183C, strain NPR1, hits give low values)?
Answer: 0.992

Question: And the normalized growth (S. cerevisiae deletion strains, locus YNL197C, strain WHI3, hits give low values)?
Answer: 0.893 (active)

Question: What about the normalized growth (S. cerevisiae deletion strains, locus YNL209W, strain ssb2, hits give low values) of the same compound?
Answer: 0.917 (active)

Question: And the normalized growth (S. cerevisiae deletion strains, locus YNL224C, strain SQS1, hits give low values)?
Answer: 0.915 (active)

Question: And the normalized growth (S. cerevisiae deletion strains, locus YNL233W, strain BNI4, hits give low values)?
Answer: 0.913

Question: And the normalized growth (S. cerevisiae deletion strains, locus YNL248C, strain rpa49, hits give low values)?
Answer: 0.931

Question: What about the normalized growth (S. cerevisiae deletion strains, locus YNL250W, strain rad50, hits give low values) of the same compound?
Answer: 0.993

Question: What about the normalized growth (S. cerevisiae deletion strains, locus YNL271C, strain bni1, hits give low values) of the same compound?
Answer: 0.955

Question: And the normalized growth (S. cerevisiae deletion strains, locus YNL298W, strain CLA4, hits give low values)?
Answer: 0.932

Question: And the normalized growth (S. cerevisiae deletion strains, locus YNL307C, strain MCK1, hits give low values)?
Answer: 0.645 (active)

Question: What about the normalized growth (S. cerevisiae deletion strains, locus YNL322C, strain KRE1 (second series), hits give low values) of the same compound?
Answer: 0.903 (active)

Question: What about the normalized growth (S. cerevisiae deletion strains, locus YNL322C, strain KRE1, hits give low values) of the same compound?
Answer: 0.893 (active)

Question: What about the normalized growth (S. cerevisiae deletion strains, locus YNR049C, strain mso1, hits give low values) of the same compound?
Answer: 0.885 (active)

Question: What about the normalized growth (S. cerevisiae deletion strains, locus YNR052C, strain pop2, hits give low values) of the same compound?
Answer: 0.835 (active)

Question: And the normalized growth (S. cerevisiae deletion strains, locus YOL006C, strain TOP1, hits give low values)?
Answer: 0.697

Question: What about the normalized growth (S. cerevisiae deletion strains, locus YOL012C, strain htz1) of the same compound?
Answer: 0.653

Question: What about the normalized growth (S. cerevisiae deletion strains, locus YOL147C, strain pex11, hits give low values) of the same compound?
Answer: 0.868 (active)

Question: What about the normalized growth (S. cerevisiae deletion strains, locus YOR001W, strain rrp6, hits give low values) of the same compound?
Answer: 0.95

Question: What about the normalized growth (S. cerevisiae deletion strains, locus YOR061W, strain CKA2, hits give low values) of the same compound?
Answer: 0.882 (active)

Question: And the normalized growth (S. cerevisiae deletion strains, locus YOR069W, strain VPS5, hits give low values)?
Answer: 0.891 (active)

Question: What about the normalized growth (S. cerevisiae deletion strains, locus YOR070C, strain gyp1, hits give low values) of the same compound?
Answer: 0.864 (active)

Question: What about the normalized growth (S. cerevisiae deletion strains, locus YOR080W, strain dia2, hits give low values) of the same compound?
Answer: 0.914

Question: And the normalized growth (S. cerevisiae deletion strains, locus YOR083W, strain WHI5 (second series), hits give low values)?
Answer: 0.971

Question: And the normalized growth (S. cerevisiae deletion strains, locus YOR083W, strain WHI5, hits give low values)?
Answer: 0.868 (active)

Question: And the normalized growth (S. cerevisiae deletion strains, locus YOR106W, strain vam3, hits give low values)?
Answer: 0.85 (active)

Question: And the normalized growth (S. cerevisiae deletion strains, locus YOR136W, strain idh2, hits give low values)?
Answer: 0.953

Question: And the normalized growth (S. cerevisiae deletion strains, locus YOR144C, strain elg1, hits give low values)?
Answer: 0.898 (active)

Question: What about the normalized growth (S. cerevisiae deletion strains, locus YOR184W, strain ser1, hits give low values) of the same compound?
Answer: 0.621 (active)

Question: What about the normalized growth (S. cerevisiae deletion strains, locus YOR231W, strain MKK1, hits give low values) of the same compound?
Answer: 1.01

Question: And the normalized growth (S. cerevisiae deletion strains, locus YOR265W, strain rbl2, hits give low values)?
Answer: 0.892 (active)

Question: And the normalized growth (S. cerevisiae deletion strains, locus YOR270C, strain vph1, hits give low values)?
Answer: 0.617 (active)

Question: What about the normalized growth (S. cerevisiae deletion strains, locus YOR290C, strain snf2, hits give low values) of the same compound?
Answer: 0.746 (active)

Question: What about the normalized growth (S. cerevisiae deletion strains, locus YOR316C, strain cot1, hits give low values) of the same compound?
Answer: 0.881 (active)

Question: What about the normalized growth (S. cerevisiae deletion strains, locus YPL051W, strain arl3, hits give low values) of the same compound?
Answer: 0.771 (active)

Question: What about the normalized growth (S. cerevisiae deletion strains, locus YPL078C, strain atp4, hits give low values) of the same compound?
Answer: 0.774 (active)

Question: And the normalized growth (S. cerevisiae deletion strains, locus YPL106C, strain sse1, hits give low values)?
Answer: 1.04

Question: And the normalized growth (S. cerevisiae deletion strains, locus YPL240C, strain hsp82, hits give low values)?
Answer: 0.879 (active)

Question: And the normalized growth (S. cerevisiae deletion strains, locus YPL241C, strain CIN2, hits give low values)?
Answer: 0.943 (active)

Question: What about the normalized growth (S. cerevisiae deletion strains, locus YPL256C, strain CLN2, hits give low values) of the same compound?
Answer: 0.996

Question: And the normalized growth (S. cerevisiae deletion strains, locus YPR119W, strain clb2, hits give low values)?
Answer: 0.87 (active)

Question: And the normalized growth (S. cerevisiae deletion strains, locus YPR141C, strain kar3, hits give low values)?
Answer: 0.963

Question: What about the normalized growth (S. cerevisiae deletion strains, locus YPR163C, strain tif3, hits give low values) of the same compound?
Answer: 0.903 (active)

Question: What about the normalized growth (S. cerevisiae deletion strains, locus YPR167C, strain met16, hits give low values) of the same compound?
Answer: 0.882 (active)

Question: What about the normalized growth (S. cerevisiae deletion strains, strain wtn01, hits give low values) of the same compound?
Answer: 0.859 (active)

Question: And the normalized growth (S. cerevisiae strains, strain wild type, hits give low values)?
Answer: 0.888 (active)

From PubChem BioAssay AID1159580 (chemical genetic matrix, 2015)
